Test results from PubChem BioAssay AID504727 (Broad Institute, 2011).
Values without a mark were called inactive. The source made the active and inactive calls.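 Rule for the calls: active = fitted half-maximal concentration AC50 at or below ten times the highest valid tested dose, with signal falling as DNA is displaced (actives reach about 34 µM in these data); inconclusive = flat fit at moderate signal loss, or poor fit quality; inactive = the rest, including signal rising instead of falling.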

Experiment: acridine orange-DNA binding displacement – biochemical, fluorescence polarization, cherry-picked samples, set 2, artefact control for KSHV LANA DNA-binding inhibitor project, dose response (AID 504727);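 for activity change, negative = DNA displacement: 0% = median of neutral control wells and -100% = mitoxantrone positive control wells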
Settings: series mostly up to 35 µM; activity change, negative = DNA displacement: at the top concentration

Structure (SMILES) | activity change, negative = DNA displacement [%] | AC50
NS(=O)(=O)c1cc(C(=O)NC2CCSc3ccccc32)ccc1Cl (stereo not drawn) | 1.38 | 
Nc1ccc2c3c(cccc13)C(=O)N(c1ccccc1)C2=O |  | 3.91 µM (active)
CCOc1ccc(Nc2ccc(N)c(S(=O)(=O)O)c2)cc1 | 3.32 | 
Cc1cc2c(N)cccc2nn1 | -2.03 | 
COc1ccc2noc3c2c1C(=O)c1ccccc1-3 |  | 0.241 µM (active)
COc1ccc(-c2n[nH]c(=S)n2-c2ccc(C)cc2)cc1 | 6.18 | 
COc1ccc2[nH]c3c(C)c4cc[n+](C)cc4c(C)c3c2c1 |  | 2.53 µM (active)
CC(Oc1ccccc1)c1nnc(N)s1 (stereo not drawn) |  | 17.5 µM (active)
Cc1ccsc1/C=N/NC(=O)Cc1ccc(Cl)cc1 | 2 | 
O=C(CN1C(=O)/C(=C/c2ccco2)SC1=S)Nc1ccc(O)c(C(=O)O)c1 | -5.04 | 
Cc1cc(NC(=O)CCC(=O)N(CCC(C)C)C(C(=O)NC2CCCC2)c2cccnc2)no1 (stereo not drawn) | 2.2 | 
CCSc1nnc(Cc2cc(=O)[nH]c(=O)[nH]2)n1-c1ccc(F)cc1 | -3.18 | 
COc1cccc(OCCNc2ccc([N+](=O)[O-])cn2)c1 | 6.5 | 
CCc1sc(C(=O)NNC(=O)CNC(=O)c2ccccc2F)cc1C | 6.94 | 
CCOC(=O)C1CCCN(C(=O)C2c3ccccc3Oc3ccccc32)C1 (stereo not drawn) | -14.3 | 
COc1cccc(NC(=S)N2CCN(C(c3ccccc3)c3ccccc3)CC2)c1 | -1.73 | 
O=C(O)C1Nc2ccc(Br)cc2C2C=CCC12 (stereo not drawn) | 1.26 | 
CCCCN(C(=O)C(C)Oc1ccc(Br)cc1)c1c(N)n(CC(C)C)c(=O)[nH]c1=O (stereo not drawn) | 2.88 | 
CC(OC(=O)CCN1C(=O)C2CC=CCC2C1=O)C(=O)Nc1ccc(F)cc1 (stereo not drawn) | 2.67 | 

Structure (SMILES) | activity change, negative = DNA displacement [%] | AC50
CC(=O)N(C(C)=O)N1C(=O)c2cccc3c(N4CCOCC4)ccc(c23)C1=O | 10.5 | 
Cc1ccc2c(c1)nnn2C1CCN(C(=O)c2cccs2)CC1 | -0.055 | 
O=C(O)CC(C(=O)O)N1C(=O)/C(=C/C=C/c2ccco2)SC1=S (stereo not drawn) | 5.71 | 
CCCN(CCC)S(=O)(=O)c1ccc(C(=O)OCCN2C(=O)c3cccc4c(N5CCOCC5)ccc(c34)C2=O)cc1 |  | 6.89 µM (active)
NNC(=O)CC1=NNC(=O)C1 | 2.31 | 
CCCN(CCC)C(=O)C1c2ccccc2Oc2ccccc21 | 5.46 | 
CC(C)Cc1nc(SCC(=O)Nc2nnc(CC(C)C)s2)n[nH]1 | 0.376 | 
C=CCNC(=S)N1CCN(S(=O)(=O)c2ccc(C)cc2)CC1 | 5.53 | 
O=S(=O)(O)c1cc(O)c2cc(Nc3ccccc3)ccc2c1 | 6.99 | 
O=C1/C(=C/c2ccco2)Oc2c1ccc(O)c2CN1CCCCC1 |  | 18.9 µM (active)
COC(=O)c1ccccc1NC(=O)CCS(=O)(=O)c1ccc(Br)cc1 | 1.54 | 
COc1ccc(N=Nc2nc3ccc(Br)cc3n2C)cc1 | -3.72 | 
Cc1ccc(N=Nc2c(O)[nH]c3ccc(F)cc23)cc1 | 64.6 | 
Nc1ccc2cc3[nH]c4cc(N)ccc4c3nc2c1 |  | 1.48 µM (active)
Oc1[nH]c2ccccc2c1N=Nc1ccccc1F | 21.1 | 
CN(C)c1ccc(/C=C/C(=O)c2ccc(O)cc2)cc1[N+](=O)[O-] | -4.37 | 
COc1ccc(C2C(C(=O)c3cccs3)=C(O)C(=O)N2c2nnc(C)s2)cc1OC (stereo not drawn) |  | 21.6 µM (active)
COc1cc(O)c(C(C)=O)c(CC(=O)O)c1 | 1.3 | 
CCN(C(=O)c1cccc(S(=O)(=O)N2CCc3ccccc32)c1)C1CCS(=O)(=O)C1 (stereo not drawn) | 1.43 | 
